# Compound activity deposited in PubChem BioAssay by National Center for Advancing Translational Sciences (NCATS).
# TDP1 block – TDP1 (human) enzyme inhibition | Potency, µM (titrated, usually from 130 µM), without a hit: at the top dose activity change, negative = inhibition, most hits filed as inhibitors | actives 0.28% (n = 350,000) | recombinant TDP1, AlphaScreen DNA substrate cleavage | AID 485290 | Q9NUW8; also: potency is read from the fitted curve at half-maximal effect; % is scaled to controls: 0 for no effect and ±100 for the full control effect; nearly all actives have a fitted effect of over 40% in size
# Target sequence (Q9NUW8 whole entry, looked up): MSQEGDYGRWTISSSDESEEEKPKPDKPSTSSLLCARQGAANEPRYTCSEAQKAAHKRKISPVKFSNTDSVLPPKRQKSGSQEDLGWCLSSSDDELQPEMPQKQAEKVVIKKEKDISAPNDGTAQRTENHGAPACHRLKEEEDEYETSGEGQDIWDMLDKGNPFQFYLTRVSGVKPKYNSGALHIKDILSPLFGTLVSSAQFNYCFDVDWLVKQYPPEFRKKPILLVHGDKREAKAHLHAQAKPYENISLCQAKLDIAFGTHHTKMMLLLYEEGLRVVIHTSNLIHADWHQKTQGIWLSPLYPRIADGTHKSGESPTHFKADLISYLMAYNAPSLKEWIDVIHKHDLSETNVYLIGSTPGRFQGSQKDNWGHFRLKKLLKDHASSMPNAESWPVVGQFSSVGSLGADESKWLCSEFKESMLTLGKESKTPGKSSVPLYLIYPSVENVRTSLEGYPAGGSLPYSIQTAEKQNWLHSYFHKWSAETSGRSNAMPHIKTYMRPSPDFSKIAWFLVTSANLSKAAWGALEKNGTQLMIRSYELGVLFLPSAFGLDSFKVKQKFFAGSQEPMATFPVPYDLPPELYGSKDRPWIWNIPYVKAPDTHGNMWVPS
#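 AlphaScreen read-out: signal falls as enzyme removes the 3' tyrosine-FITC from a 5'-biotinylated DNA oligo (15 nM, 5 min, RT). Enzyme was E. coli-made recombinant Tdp1 at 1 nM, exposed to compound for 15 min beforehand; beads 10 ug/ml, 10 min.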
# DT40 TDP1 CPT – growth inhibition of DT40 Tdp1-/-;hTDP1 cells with camptothecin (screen for TDP1 inhibitors). Potency, µM (doses to about 46.2 µM), without a hit: at the highest dose activity change, negative = growth inhibition, most hits filed as inhibitors. actives 12% (n = 420,000). chicken DT40 Tdp1-/-;hTDP1 cells + 20 nM CPT, ATP luminescence, 48 h; also: potency is read from the fitted curve at half-maximal effect; % is scaled to controls: 0 for no effect and ±100 for the full control effect; nearly all actives have a fitted effect of over 55% in size
#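 Cell growth measured by CellTiter-Glo luminescence after a minimum 48 h, 37 C compound exposure with 20 nM CPT in Tdp1-knockout DT40 cells stably expressing hTDP1, seeded 400/well; qHTS titration format.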
# TDP1 cell noCPT – qHTS for Inhibitors of human tyrosyl-DNA phosphodiesterase 1 (TDP1): qHTS in cells in absence of CPT; DT40 Tdp1-/- hTDP1 cells, no CPT, ATP luminescence, 48 h; actives 15% (n = 420,000); Potency, µM (series often up to 46.2 µM), for inactives: at the highest dose activity change, negative = growth inhibition, usual class: inhibitors; AID 686978, 2013; also: potency is read from the fitted curve at half-maximal effect; % is scaled to controls: 0 for no effect and ±100 for the full control effect; nearly all actives have a fitted effect of over 55% in size
#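 Camptothecin absent (DMSO only). Human TDP1-complemented DT40 knockout cells, 400 cells/well, 37 °C for minimum 48 hr; ATP measured via CellTiter-Glo, 30 min dark incubation, luminescence.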
# TGFb SMAD3 inh – TGF-b pathway inhibition; HepG2 CAGA-GFP TGF-b/SMAD3 reporter, GFP fluorescence, 18 h; TGF-beta stimulated, 500 pg/mL final; Potency, µM (top dose mostly 46.1 µM), without a hit: at the top dose activity, negative = inhibition, most hits filed as inhibitors; actives 1.2% (n = 410,000); also: potency is read from the fitted curve at half-maximal effect; % is scaled to controls: 0 for no effect and ±100 for the full control effect; nearly all actives have a fitted effect of over 65% in size
#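 Read-out: total well GFP (ex488/em500-530) summed from mean per-cell fluorescence. Cells: HEPG2 CAGA-GFP, 1% FBS DMEM, 18 h at 37 degrees C with 500 pg/mL final TGF-beta. Unstimulated wells served as the full-inhibition control; stimulated DMSO wells = 0%.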
# IL1B secr inh – blocks inflammasome-driven IL-1 beta release; actives 4.7% (n = 360,000); activity change, % at 57.5 µM; THP-1 LPS/ATP IL-1B secretion, AlphaLISA, 16 h; hits give low values; in the data active = activity change below about -50%; inconclusive = mostly about -30% to -49%; also: % is scaled to controls: 0 for no effect and ±100 for the full control effect
#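 THP-1 cells pretreated 1 hr with compounds (up to 57.5 uM final), then stimulated with LPS (250 ng/mL final) plus ATP (1.25 mM final); secreted IL-1B measured by AlphaLISA after 16 hr, decreased signal indicating inhibition.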
# HepG2 viability – HepG2 cytotoxicity, counter-screen for TGF-b inhibitors; HepG2 CAGA-GFP viability, ATP luminescence, 18 h; Potency, µM (titrated, usually from 46.1 µM), without a hit: at the highest dose activity change, negative = cytotoxicity, hits mostly cytotoxic; AID 588856; actives 0.76% (n = 410,000); also: potency is read from the fitted curve at half-maximal effect
#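 HepG2 CAGA-GFP cells (1000/well, DMEM with 1% FBS) received compound, then TGF-beta at 500 pg/mL final, and were incubated 18 hours at 37 degrees C. Viability was read by CellTiter-Glo luminescence. Media-only wells were set as complete cell-killing and DMSO as no toxicity.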
# Starred values were filed as active, the others as inactive; ? = inconclusive; nt = no result shown. Hits are enriched below; roughly 18% of the tested compounds scored in any of these assays. Unless noted, calls follow the shape of the dose curve; as a rule, active = well fitted curve in the direction sought with a large enough effect; inconclusive = small, poorly fitted or top-dose-only effect, or another doubt; inactive = no such curve, though single readings can be large; an effect the other way counts as inactive or inconclusive.
SMILES,TDP1 block,DT40 TDP1 CPT,TDP1 cell noCPT,TGFb SMAD3 inh,IL1B secr inh,HepG2 viability
O=C(NCc1cccs1)c1cccc2c(-c3ccc(F)c(F)c3)coc12,nt,?,?,-17%,-28,-8%
O=C(Nc1cccc(S(=O)(=O)N2CCOCC2)c1)c1cn(-c2ccccc2)nc1-c1ccccc1,2%,?,23µM*,-15%,-19,-2%
CN(c1ccc(C(=O)NCCCn2ccnc2)cc1)S(C)(=O)=O,1%,-12%,8%,30%,0,-18%
CCOCCCNC1=C(Cl)C(=O)c2ccccc2C1=O,11%,5.8µM*,6.5µM*,?,33,-57%
COc1ccc(NS(=O)(=O)c2cccc(C(=O)N/N=C/c3cn(-c4ccccc4)nc3-c3ccc(OC)cc3)c2)cc1,nt,?,-21%,10%,-9,15%
CCC(C(=O)NCCc1cc(OC)ccc1OC)n1nc(C)c2c(C)n(-c3ccccc3)nc2c1=O (stereo not given),3%,18µM*,?,?,nt,-41%
COc1cccc(CN2CCCN(S(=O)(=O)c3ccc(Br)cc3)CC2)c1,6%,?,?,-8%,-18,-30%
COc1ccc(CCC(=O)NCCc2csc(-c3ccc(C(F)(F)F)cc3)n2)cc1,-1%,nt,nt,-25%,nt,-35%
O=C(Cn1cc(C(F)(F)F)ccc1=O)NCCc1ccc(Cl)cc1Cl,0%,-5%,-9%,-17%,30,-3%
O=C(NCC(c1ccco1)N1CCc2ccccc21)C(=O)Nc1ccccc1F (stereo not given),nt,?,18µM*,?,-7,-17%
COc1ccc(N2CCN(S(=O)(=O)c3ccc(OC)c(C(=O)N4CCOCC4)c3)CC2)cc1,9%,-9%,-13%,-1%,3,1%
C[C@H]1C[C@H]2[C@@H]3CCC4=CC(=O)C=C[C@]4(C)[C@@]3(Cl)[C@@H](O)C[C@]2(C)[C@@]1(O)C(=O)CO,0%,?,?,-7%,-59*,-25%
COc1ccc(N2CCN(Cc3cc(=O)oc4cc5c(cc34)CCCC5)CC2)cc1,1%,21µM*,13µM*,-4%,0,2%
COc1cc(NC(=O)C2(C)CCCN2C)cc(OC)c1OC (stereo not given),nt,28%,20%,16%,18,-17%
CCCCN(CC(=O)NC1CCCC1)C(=O)C(=O)Nc1ccc2c(c1)OCCO2,8%,2%,-29%,-8%,0,-33%
CO[C@H]1C=CO[C@@]2(C)Oc3c(C)c(O)c4c(O)c(c(/C=N/N5CCN(C6CCCC6)CC5)c(O)c4c3C2=O)NC(=O)/C(C)=C\C=C[C@H](C)[C@H](O)[C@@H](C)[C@@H](O)[C@@H](C)[C@H](OC(C)=O)[C@@H]1C,nt,4.7µM*,2.7µM*,nt,nt,nt
COc1ccccc1CNC(=O)c1cc(-c2cc(F)ccc2OC(C)C)n[nH]1,nt,16µM*,21µM*,43%,-8,-7%
O=C(CN(c1ccccc1)S(=O)(=O)c1ccc(F)cc1)NC1CCS(=O)(=O)C1 (stereo not given),6%,9%,10%,-3%,14,-1%
CC(=O)Nc1ccc(-c2ccnc3c2CC(C)(C(=O)Nc2cccc(C(F)(F)F)c2)O3)cc1 (stereo not given),nt,15µM*,?,?,-62*,-36%
CCC(=O)N1CCc2cc(S(=O)(=O)NCCC(=O)N3CCN(c4ccccn4)CC3)ccc21,5%,-1%,?,-12%,8,-8%
COc1cccc(-c2cnc(C(O)c3ccc(SC)cc3)[nH]2)c1 (stereo not given),nt,?,16µM*,-8%,15,-13%
Cc1ccc(NC(=O)C2CCN(S(C)(=O)=O)CC2)cc1Cl,nt,-13%,-4%,4%,-61*,-1%
Cc1cc(C)nc(SC2CC(=O)N(c3ccc(Br)cc3)C2=O)n1 (stereo not given),nt,?,?,0%,29,-1%
C[N+](C)(C)c1ccc(/C=C/c2ccnc3ccccc23)cc1,nt,0.79µM*,0.63µM*,?,nt,2%
CCOC(=O)c1c(C)oc2nc(C)nc(NCc3ccccc3OC)c12,6%,12µM*,15µM*,1%,nt,-24%
SMILES,TDP1 block,DT40 TDP1 CPT,TDP1 cell noCPT,TGFb SMAD3 inh,IL1B secr inh,HepG2 viability
C[C@@H]1CCCCO[C@@H](CN(C)Cc2ccc3c(c2)OCO3)[C@@H](C)CN([C@H](C)CO)C(=O)c2cc(NS(=O)(=O)c3ccccc3)ccc2O1,nt,18µM*,10µM*,?,-30,-52%
CC(C)C[C@@H]1CN=C(N)N1C[C@@H]1CCCN1C[C@H](C)N1C[C@@H](Cc2ccccc2)N(CCc2ccc(Cl)c(Cl)c2)C1=N,-2%,18µM*,?,-3%,0,-5%
Cc1ccc(O)c(/C=N/NC(=O)c2[nH]ncc2Br)c1,0%,-9%,15µM*,?,-10,-18%
COc1ccc(NC(=O)COc2ccc(N(C)S(=O)(=O)c3ccc(Cl)cc3)cc2)cc1,2%,-11%,?,-6%,-52*,-15%
O=C(CSc1nnc(COc2ccccc2)n1Cc1ccco1)c1ccc(F)cc1,1%,-30%,?,2%,-18,-40%
CC(C)(C)N(Cc1ccccc1)C(=O)COC(=O)/C=C/c1ccc2c(c1)OCO2,0%,-21%,-13%,10%,-9,1%
Cc1ccc(CCNC(=O)c2cc3c(s2)-c2c(C)cccc2OC3)cc1,-3%,?,?,10%,nt,6%
Cc1nc(-c2ccccc2)sc1CCNC(=O)C(=O)Nc1ccc(F)c(Cl)c1,-2%,nt,nt,11%,nt,6%
O=C(NC(=S)Nc1cc(-c2nc3ccccc3[nH]2)ccc1Cl)c1ccc2c(c1)OCO2,5%,5.2µM*,3.7µM*,12%,-22,-31%
CCOC(=O)c1c(C)oc2nc(C)nc(NCCc3ccc(C)cc3)c12,-1%,21µM*,?,0%,nt,4%
Cc1cc(C)c2c(n1)nn1c(C)c(CCC(=O)NCc3ccccc3Cl)c(C)nc21,5%,4%,-18%,2%,nt,-2%
COc1ccc(Cl)cc1NC(=O)NN1CCN(C)CC1,14µM*,-10%,19%,3%,-26,2%
